Measured values published in the supplement of paper PMC6555819.

Key:
Assay in all cases: PBM binding z-score (relative to random genomic background probes); higher = stronger binding; sequences stand for … in GC…GCGATTGACAGCGTAGAATGAAGG
[1] = system: FXR:RXRa (NR concentration 270 nM, RXRa partner concentration 90 nM)
Outline: (§1)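 Binding z-scores were set against random background probes. The data came from custom Agilent 4×180K protein-binding microarrays carrying double-stranded probes with 34-nt variable regions, incubated 1 h with ligand-free nuclear receptor dimers. Partner-specific antibodies detected binding, and scanned fluorescence was regression-normalized.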

[2] = system: LXRa:RXRa (NR concentration 270 nM, RXRa partner concentration 90 nM)
Outline: as §1

[3] = system: LXRa homodimer (NR concentration 270 nM)
Outline: as §1

[4] = system: LXRb:RXRa (NR concentration 270 nM, RXRa partner concentration 90 nM)
Outline: as §1

[5] = system: LXRb homodimer (NR concentration 270 nM)
Outline: as §1

[6] = system: PPARa:RXRa (NR concentration 270 nM, RXRa partner concentration 90 nM)
Outline: as §1

[7] = system: PPARg:RXRa (NR concentration 180 nM, RXRa partner concentration 90 nM)
Outline: as §1

[8] = system: PPARg:RXRa 270nM:90nM, anti-RXR (NR concentration 270 nM, RXRa partner concentration 90 nM)
Outline: as §1

[9] = system: PPARg:RXRa 30nM:10nM, anti-RXR (NR concentration 30 nM, RXRa partner concentration 10 nM)
Outline: as §1

[10] = system: PPARg:RXRa 90nM:30nM, anti-RXR (NR concentration 90 nM, RXRa partner concentration 30 nM)
Outline: as §1

[11] = system: PPARg:RXRa DBDmut IVT, anti-RXR (DBD mutation: RXRa K156A/R161A, NR concentration 270 nM, RXRa partner concentration 90 nM)
Outline: as §1

[12] = system: PPARg:RXRa IVT, anti-PPARg (NR concentration 270 nM, RXRa partner concentration 90 nM)
Outline: as §1

[13] = system: PPARg DBDmut:RXRa IVT, anti-PPARg (DBD mutation: PPARg1 K132A/R137A, NR concentration 270 nM, RXRa partner concentration 90 nM)
Outline: as §1

[14] = system: PPARg DBDmut IVT, anti-PPARg (DBD mutation: PPARg1 K132A/R137A, NR concentration 270 nM)
Outline: as §1

[15] = system: PPARg homodimer (NR concentration 180 nM)
Outline: as §1

[16] = system: PXR:RXRa (NR concentration 270 nM, RXRa partner concentration 90 nM)
Outline: as §1

[17] = system: PXR homodimer (NR concentration 270 nM)
Outline: as §1

[18] = system: RARa:RXR (NR concentration 270 nM, RXRa partner concentration 90 nM)
Outline: as §1

[19] = system: RARa homodimer (NR concentration 270 nM)
Outline: as §1

[20] = system: RARb:RXRa (NR concentration 270 nM, RXRa partner concentration 90 nM)
Outline: as §1

Question: What does the source list for TCTTGTAGATCAAAGGGTAAGAAAGCCGAAGCCT?
Answer: PBM binding z-score [1]: 0.566; PBM binding z-score [2]: 0.4; PBM binding z-score [3]: -0.283; PBM binding z-score [4]: 0.288; PBM binding z-score [5]: -0.418; PBM binding z-score [6]: 2.51; PBM binding z-score [7]: 4.4; PBM binding z-score [8]: 5.99; PBM binding z-score [9]: 5.35; PBM binding z-score [10]: 6.1; PBM binding z-score [11]: 1.69; PBM binding z-score [12]: 1.86; PBM binding z-score [13]: -0.0494; PBM binding z-score [14]: -0.151; PBM binding z-score [15]: -0.138; PBM binding z-score [16]: 0.0425; PBM binding z-score [17]: -0.478; PBM binding z-score [18]: 0.483; PBM binding z-score [19]: -0.0812; PBM binding z-score [20]: 0.507

Question: CAAACTAGGTGACCGGAAGGTCAAAGTCCGCATG was tested. Which PBM binding z-score [1] did it give?
Answer: 6.44

Question: And the PBM binding z-score [2]?
Answer: 4.09

Question: What about the PBM binding z-score [3] of the same sequence?
Answer: 4.16

Question: What about the PBM binding z-score [4] of the same sequence?
Answer: 3.51

Question: And the PBM binding z-score [5]?
Answer: 0.36

Question: And the PBM binding z-score [6]?
Answer: 4.99

Question: And the PBM binding z-score [7]?
Answer: 6.71

Question: And the PBM binding z-score [8]?
Answer: 5.5

Question: What about the PBM binding z-score [9] of the same sequence?
Answer: 3.01

Question: And the PBM binding z-score [10]?
Answer: 5.06

Question: What about the PBM binding z-score [11] of the same sequence?
Answer: 7.47

Question: And the PBM binding z-score [12]?
Answer: 7.68

Question: And the PBM binding z-score [13]?
Answer: 2.87

Question: And the PBM binding z-score [14]?
Answer: 3.33

Question: And the PBM binding z-score [15]?
Answer: 3.59

Question: And the PBM binding z-score [16]?
Answer: 4.49

Question: And the PBM binding z-score [17]?
Answer: 1.01

Question: And the PBM binding z-score [18]?
Answer: 5.41

Question: What about the PBM binding z-score [19] of the same sequence?
Answer: 0.811

Question: And the PBM binding z-score [20]?
Answer: 3.81

Question: CCAGAAAGGTGAGAAGGTAACTCAGCCTCGATTA was tested. Which PBM binding z-score [1] did it give?
Answer: 0.521

Question: What about the PBM binding z-score [2] of the same sequence?
Answer: 0.782

Question: What about the PBM binding z-score [3] of the same sequence?
Answer: -0.167

Question: And the PBM binding z-score [4]?
Answer: 0.842

Question: What about the PBM binding z-score [5] of the same sequence?
Answer: -0.293

Question: What about the PBM binding z-score [6] of the same sequence?
Answer: 2.47

Question: What about the PBM binding z-score [7] of the same sequence?
Answer: 1.02

Question: What about the PBM binding z-score [8] of the same sequence?
Answer: 1.49

Question: And the PBM binding z-score [9]?
Answer: 0.32

Question: What about the PBM binding z-score [10] of the same sequence?
Answer: 0.796

Question: And the PBM binding z-score [11]?
Answer: 2.89

Question: And the PBM binding z-score [12]?
Answer: 1.98

Question: What about the PBM binding z-score [13] of the same sequence?
Answer: -0.302

Question: And the PBM binding z-score [14]?
Answer: -0.361

Question: What about the PBM binding z-score [15] of the same sequence?
Answer: 1.15

Question: What about the PBM binding z-score [16] of the same sequence?
Answer: 0.319

Question: And the PBM binding z-score [17]?
Answer: -0.419

Question: And the PBM binding z-score [18]?
Answer: 1.28

Question: What about the PBM binding z-score [19] of the same sequence?
Answer: 0.133

Question: What about the PBM binding z-score [20] of the same sequence?
Answer: 2.67

Question: How did the PBM binding z-score [1] turn out when ACTTACGGGACAACGAGGTTATAGCACGCGTATA was run?
Answer: 0.442

Question: What about the PBM binding z-score [2] of the same sequence?
Answer: 0.645

Question: What about the PBM binding z-score [3] of the same sequence?
Answer: 0.447

Question: What about the PBM binding z-score [4] of the same sequence?
Answer: 0.958

Question: And the PBM binding z-score [5]?
Answer: 0.473

Question: And the PBM binding z-score [6]?
Answer: 1.08

Question: And the PBM binding z-score [7]?
Answer: 1.01

Question: What about the PBM binding z-score [8] of the same sequence?
Answer: 0.442

Question: And the PBM binding z-score [9]?
Answer: 0.295

Question: And the PBM binding z-score [10]?
Answer: 0.32

Question: What about the PBM binding z-score [11] of the same sequence?
Answer: 0.742

Question: And the PBM binding z-score [12]?
Answer: 0.83

Question: What about the PBM binding z-score [13] of the same sequence?
Answer: 0.547

Question: And the PBM binding z-score [14]?
Answer: 1

Question: And the PBM binding z-score [15]?
Answer: 0.641

Question: What about the PBM binding z-score [16] of the same sequence?
Answer: 0.83

Question: And the PBM binding z-score [17]?
Answer: 0.728

Question: And the PBM binding z-score [18]?
Answer: 0.933

Question: What about the PBM binding z-score [19] of the same sequence?
Answer: 0.919

Question: What about the PBM binding z-score [20] of the same sequence?
Answer: 1.03

Question: Which results are given for AGTCAATGTTCAGGACGAGGTAACGTAAAGCACG?
Answer: PBM binding z-score [1]: -0.0403; PBM binding z-score [2]: -0.35; PBM binding z-score [3]: -0.0733; PBM binding z-score [4]: -0.154; PBM binding z-score [5]: -0.516; PBM binding z-score [6]: -0.141; PBM binding z-score [7]: 0.531; PBM binding z-score [8]: -0.297; PBM binding z-score [9]: 0.071; PBM binding z-score [10]: -0.0574; PBM binding z-score [11]: -0.569; PBM binding z-score [12]: 0.526; PBM binding z-score [13]: 0.282; PBM binding z-score [14]: 0.266; PBM binding z-score [15]: -0.126; PBM binding z-score [16]: -0.119; PBM binding z-score [17]: -0.33; PBM binding z-score [18]: 0.306; PBM binding z-score [19]: 0.567; PBM binding z-score [20]: 0.167

Question: How did the PBM binding z-score [1] turn out when CCTAGTTCGTCAAGGTCACACACGCTATAGGTAC was run?
Answer: 4.55

Question: And the PBM binding z-score [2]?
Answer: 3.92

Question: And the PBM binding z-score [3]?
Answer: 2.75

Question: And the PBM binding z-score [4]?
Answer: 4.06

Question: And the PBM binding z-score [5]?
Answer: 1.33

Question: What about the PBM binding z-score [6] of the same sequence?
Answer: 4.36

Question: And the PBM binding z-score [7]?
Answer: 2.52

Question: And the PBM binding z-score [8]?
Answer: 3.46

Question: What about the PBM binding z-score [9] of the same sequence?
Answer: 0.804

Question: What about the PBM binding z-score [10] of the same sequence?
Answer: 2.23

Question: And the PBM binding z-score [11]?
Answer: 1.21

Question: And the PBM binding z-score [12]?
Answer: 2.33

Question: What about the PBM binding z-score [13] of the same sequence?
Answer: 1

Question: And the PBM binding z-score [14]?
Answer: 1.24

Question: And the PBM binding z-score [15]?
Answer: 4.18

Question: And the PBM binding z-score [16]?
Answer: 5.38

Question: And the PBM binding z-score [17]?
Answer: 10.4

Question: And the PBM binding z-score [18]?
Answer: 4.97

Question: What about the PBM binding z-score [19] of the same sequence?
Answer: 2.49

Question: What about the PBM binding z-score [20] of the same sequence?
Answer: 4.37

Question: TTATCAAGGTGAAGGTCGTTGATCCCTCTGTAGA was tested. Which PBM binding z-score [1] did it give?
Answer: 2.51

Question: And the PBM binding z-score [2]?
Answer: 1.93

Question: What about the PBM binding z-score [3] of the same sequence?
Answer: 0.076

Question: What about the PBM binding z-score [4] of the same sequence?
Answer: 1.75

Question: And the PBM binding z-score [5]?
Answer: -0.0841

Question: What about the PBM binding z-score [6] of the same sequence?
Answer: 3.01

Question: And the PBM binding z-score [7]?
Answer: 2.92

Question: What about the PBM binding z-score [8] of the same sequence?
Answer: 3.88

Question: What about the PBM binding z-score [9] of the same sequence?
Answer: 2.1

Question: What about the PBM binding z-score [10] of the same sequence?
Answer: 3.49

Question: What about the PBM binding z-score [11] of the same sequence?
Answer: 2.89

Question: What about the PBM binding z-score [12] of the same sequence?
Answer: 3.99

Question: And the PBM binding z-score [13]?
Answer: 1.51

Question: What about the PBM binding z-score [14] of the same sequence?
Answer: 0.341

Question: What about the PBM binding z-score [15] of the same sequence?
Answer: 1.18

Question: What about the PBM binding z-score [16] of the same sequence?
Answer: 1.66

Question: What about the PBM binding z-score [17] of the same sequence?
Answer: 0.515

Question: What about the PBM binding z-score [18] of the same sequence?
Answer: 2.18

Question: And the PBM binding z-score [19]?
Answer: -0.235

Question: What about the PBM binding z-score [20] of the same sequence?
Answer: 2.21
